High-throughput results: PubChem BioAssay, National Center for Advancing Translational Sciences (NCATS)
Most compounds without a hit are left out; they make up all but 5.4% or so of the library.
VACV mCherry inh – vaccinia inhibition (mCherry reporter); Vaccinia virus mCherry reporter infection, fluorescence; 0.63% of 310,000 active; Potency, µM (top dose mostly 36.5 µM), for inactives: at the top dose activity change, negative = inhibition, most hits filed as inhibitors; calls by dose curve; tested in A549 cells; further: nearly all actives have a fitted effect of over 35% in size
Sm TGR block – blocks Schistosoma mansoni thioredoxin glutathione reductase; Potency, µM (series often up to 114 µM), without a hit: top-dose activity change, negative = inhibition, actives largely listed as inhibitors; 3% of 360,000 active; purified TGR, DTNB reduction, TNB absorbance 405 nm; active means well fitted inhibition curve with a large enough effect; inconclusive means small, poorly fitted or top-dose-only effect; inactive means no such curve, though single readings can be large or run the other way; further: nearly all actives have a fitted effect of over 60% in size
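TGR 20 nM + NADPH 100 uM (dispensed conc.), cpd preinc 15 min RT; start with NADPH (500 uM addition) then DTNB (15 mM addition). Kinetic TNB absorbance, 405 nm filter. Four-parameter Hill fit across titration.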
Lassa entry inh – inhibitors of Lassa virus binding or cell entry. Lassa virus pseudotype entry inhibition, cell reporter. Potency, µM (highest dose often 37.9 µM), for inactives: at the top dose activity change, negative = inhibition, actives largely listed as inhibitors. 1.2% of 300,000 active. AID 540256; calls by dose curve; tested in HEK293 cells; further: nearly all actives have a fitted effect of over 50% in size
FMDV antiviral – blocks foot and mouth disease virus; Potency, µM (titrated, usually from 57.9 µM), for inactives: top-dose activity change, negative = inhibition, most hits filed as inhibitors; AID 1159524; FMDV antiviral cell-based qHTS; 1.2% of 410,000 active; calls by dose curve; tested in HEK293T cells; further: read-out not given here; nearly all actives have a fitted effect of over 45% in size
VACV Venus inh – inhibitors of vaccinia virus (Venus reporter) | Vaccinia virus Venus reporter expression, fluorescence | Potency, µM (top dose mostly 36.5 µM), without a hit: at the highest dose activity change, negative = inhibition, hits mostly inhibitors | 0.46% of 330,000 active | AID 720580; calls by dose curve; tested in A549 cells; further: nearly all actives have a fitted effect of over 30% in size
Marburg entry inh – Marburg virus entry inhibition | Marburg virus pseudotyped entry inhibition, cell reporter | 1.8% of 300,000 active | AID 540276 | Potency, µM (titrated, usually from 37.8 µM), inactives show top-dose activity change, negative = inhibition, most hits filed as inhibitors; calls by dose curve; tested in HEK293 cells
Starred values were filed as active, the others as inactive; i = inactive; ? = inconclusive; . = no result shown; [ ] = remark or other dose. On the % scale 0 is the no-effect control and ±100 the full control effect; potency means the concentration at half of the fitted maximal effect.

SMILES	VACV mCherry inh	Sm TGR block	Lassa entry inh	FMDV antiviral	VACV Venus inh	Marburg entry inh
CCOC(=O)/C=C/C(=O)Nc1ccc(S(=O)(=O)Nc2c(C)cc(C)cc2C)cc1	.	-9.0%	-0.8%	?	.	?
COC(=O)c1c(NC(=O)CCCOc2ccc(C(C)(C)C)cc2)sc2c1C(C(=O)OC)CC2 (stereo unspecified)	-0.3%[7.34 µM]	15.8%	?	35.5µM*	-7.0%[7.34 µM]	.
CCN(CC)C(=O)c1ccc(NC(=O)c2cccc(S(=O)(=O)N3CCN(C)CC3)c2)cc1	-11.7%	5.4%	-2.7%	42.8%	-12.7%	-4.2%
NC(=S)N/N=C\c1ccc(-c2cccc(Cl)c2Cl)o1	.	0.0%	10.9%	3.7%	6.31µM*	?
CS(=O)(=O)Nc1cccc(NC(=O)c2cccc3c(-c4cccc(C(N)=O)c4)coc23)c1	-4.4%	.	.	-21.0%	2.5%	.
CCn1c(=N)n(CC(=O)c2ccc(OC)cc2)c2ccccc21	.	2.1%	?	-4.5%	?	10µM*
O=Cc1cc2ccccc2nc1SCc1ccc(Cl)c(Cl)c1	-8.2%	8.0%	?	?	-3.1%	2.24µM*
CCN(c1ccc(NC(=O)c2cccc(S(=O)(=O)N3CCN(C)CC3)c2)cc1)C(C)C	-14.8%	8.91µM*	-12.2%	-15.1%	-20.8%	?
NCCc1ccc(O)c(O)c1	-7.4%	14.1µM*	-33.9%	-16.2%	-14.4%	?
Oc1ccc(-c2cn3cc(C(F)(F)F)ccc3n2)cc1	i	3.3%	2µM*	-26.7%	-1.9%	5.8µM*
CC(C)(CNC(=O)C1CCN(S(=O)(=O)c2cc([N+](=O)[O-])ccc2Cl)CC1)N1CCOCC1	14.1µM*	0.9%	13.9%	-4.7%	?	-7.3%
O=C(Nc1nnc(S(=O)(=O)N2CCN(c3ccc(F)cc3)CC2)s1)c1ccc(Cl)cc1	-15.0%	-8.2%	-0.2%[46.1 µM]	-6.9%	-22.3%	.
CCCCn1cc(S(=O)(=O)c2ccc(Cl)cc2)c(=O)c2cc(F)c(N3CCCC(C)C3)cc21 (stereo unspecified)	-15.2%	-4.0%	26.9%[46.1 µM]	-6.3%	-15.2%	.
N#CC(C#N)=C1C(=O)N(CCN2CCOCC2)c2ccccc21	?	3.55µM*	0.2%	-28.9%	8.9%	3.4%[46.1 µM]
Cc1cc(C)c(C(=O)COC(=O)c2ccc([N+](=O)[O-])o2)cc1C	-10.8%	?	0.6%	-9.9%	-2.5%	2.2%[46.1 µM]
CN1CCN(S(=O)(=O)c2cccc(C(=O)Nc3sc4c(c3-c3nc5ccccc5[nH]3)CCCC4)c2)CC1	-9.9%	-8.0%	1.5%	24.6%	-15.4%	16.4µM*
CCCc1sc(N/N=C/c2ccccn2)nc1-c1ccc(Br)cc1	?	3.9%	5.17µM*	-1.0%	-8.5%	?
O=C1c2ccccc2NC(c2ccc(-c3cccc(F)c3)o2)N1O (stereo unspecified)	.	?	.	10.7%	.	.
CC(C)[C@H]1C(=O)N2CCC[C@H]2[C@]2(O)O[C@](NC(=O)[C@@H]3C=C4c5cccc6[nH]cc(c56)C[C@H]4N(C)C3)(C(C)C)C(=O)N12	-5.5%	7.94µM*	-11.2%	-9.0%	11.2%	?
N#CC(C#N)=Cc1ccccc1OCc1ccccc1	.	3.16µM*	.	.	.	.
O=C(NC(NC(=S)Nc1ccccc1Cl)C(Cl)(Cl)Cl)c1cccc(Cl)c1 (stereo unspecified)	12.6µM*	-0.9%	?	0.0%	?	?
CCN(CC)S(=O)(=O)c1ccc(Cl)nc1	i	21.3%	-5.3%	4.8%	10.7%	-2.0%[46.1 µM]
CSc1nc(=S)n(-c2ccccc2)c(C)c1C(C)=O	.	39.8µM*	.	11.0%	.	.
CCN(CC)C1CCN(C(=O)c2cnn(-c3nccc(-c4ccccc4OC)n3)c2-c2ccco2)C1 (stereo unspecified)	i	.	.	6.0%	-13.7%	.
CN1CCN(c2nc(-c3ccccc3)nc(-c3ccc(F)cc3)c2C#N)CC1	-4.4%	10.8%	-13.1%[46.1 µM]	-12.3%	-2.0%	11.2µM*
SMILES	VACV mCherry inh	Sm TGR block	Lassa entry inh	FMDV antiviral	VACV Venus inh	Marburg entry inh
Cc1ncc2c(c1CNS(=O)(=O)N(C)C)CCN(C(=O)/C=C/c1ccccc1Cl)C2	-20.0%	.	.	-3.4%	-13.4%	.
CC(C)(C)c1ccc(C(=O)NCCc2csc(-c3ccc(Cl)cc3)n2)cc1	-17.1%	2.3%	-1.7%[46.1 µM]	-13.2%	1.3%	.
O=c1[nH]c(=S)[nH]c(O)c1N=Nc1ccc(SC(F)F)cc1	-16.6%	8.2%	3.98µM*	-41.2%	-3.8%	?
CC(=O)N1CCc2c(sc3c2c(=O)n(-c2ccccc2)c(=O)n3Cc2cccc(C(F)(F)F)c2)C1	?	0.6%	.	-26.3%	-12.2%	-24.0%[46.1 µM]
Cc1ccc(C(=O)N2CCc3cc(CNS(=O)(=O)c4ccc(Cl)s4)ccc32)cc1	?	5.7%	-25.5%[46.1 µM]	-13.5%	?	.
O=C(CCS(=O)(=O)c1cccc2nonc12)NC1CCCCCC1	.	44.7µM*	2.5%	35.5%	.	5.4%
Cn1c(N2CCN(c3ccccn3)CC2)nc2c1c(=O)n(Cc1ccc(Cl)cc1)c(=O)n2C	.	-9.6%	0.1%	20µM*	-12.5%	2.1%
O=C(C[C@H]1C(=O)N(Cc2ccccc2)C[C@@H]1Cc1ccccc1)Nc1ccccc1	-26.4%	5.7%	15.8µM*	1.9%	-21.0%	.
CCOc1ccc2c(c1)c(C(C)=O)c(C)n2-c1ccccc1	?	23.4%	2.7%	-20.0%	-29.2%	0.4%
Cc1ccc(S(=O)(=O)/C(C#N)=C/c2ccccc2OCc2ccccc2)cc1	-12.6%	-1.8%	?	11.7%	-19.3%	?
CC(C)C(=O)N1CCN(c2ccc(NC(=O)c3ccc(Br)o3)cc2)CC1	-23.5%	4.9%	-14.0%	-15.6%	-16.8%	-16.4%
Cc1ccc(Nc2nc(-c3ccccc3)nc3ccccc23)cc1	-12.1%	14.3%	25.7%[46.1 µM]	0.0%	-7.1%	.
CCCc1[nH][nH]c(=O)c1C(c1ccc(Br)cc1)C(C#N)C#N (stereo unspecified)	i	?	1.9%	.	-11.7%	2.2%
Oc1ccc(CNCc2ccc3c(c2)OCO3)c2cccnc12	.	5.62µM*	.	.	.	.
CSc1ccc(CCNC(=O)CCc2c(C)nc3c(-c4ccccc4)c(C)nn3c2C)cc1	-9.3%	2.1%	-11.7%[46.1 µM]	?	-7.8%	?
Cc1cccc(-n2c(O)c(C)c(=O)[nH]c2=S)c1	.	39.8µM*	18.0%	-8.0%	.	5.1%
Cc1ccc(N=Nc2c(O)ccc3n[nH]nc23)cc1	-27.5%	31.6µM*	.	-6.9%	-20.9%	.
CCN1C(=O)/C(=C/c2ccc(N(CC)CC)cc2OC)C(=O)NC1=S	.	.	.	35.5µM*	.	.
CCOc1ccc(C(=O)NCCc2csc(-c3ccc(C(F)(F)F)cc3)n2)cc1OCC	-15.7%	9.2%	-0.8%[46.1 µM]	?	-15.2%	.
COc1ccccc1CN1CCC2(CC1)c1ccccc1[C@@H](NC(=O)c1ccco1)[C@@H]2OC	i	.	.	-3.0%	-28.9%	.
Cn1cncc1C#Cc1ccc2cc(CCO)oc(=O)c2c1	-5.6%	11.2µM*	.	14.1%	-11.1%	.
CN=c1scc(C)n1/N=C/c1cc(Br)c(O)c(OC)c1	i	-16.4%	?	30.6%	-13.2%	?
CCCCCC(=O)N1C[C@@H](n2cc(C3CC3)nn2)[C@H](O)C[C@H]1c1ccccc1	.	.	12.7%[46.1 µM]	.	.	.
